For seven sequences, binding signal results are on record in paper PMC8384837, “Expanding the binding specificity for RNA recognition by a PUF domain”.

For the first experiment, the target named is PUM1 PUF domain R4-GCG (Homo sapiens, UniProt Q14671 828-1176, N971G;H972C;Q975G). Description: yeast three-hybrid, YBZ-1, SC-Leu-His + 0.5 mM 3-AT, 4 days. The following applies: tags: N-Gal4 AD-HA kept; label: inside an RPR1-promoter hybrid RNA with tandem MS2 sites; ssRNA. In outline: (§1)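 The interaction score is the log change in variant frequency from input to selection. Scores were computed in log2 with a pseudocount of 1 for absent variants, using Illumina sequencing of PCR-amplified repeat regions. The input came from four days on SC-Leu and the selection from four days on SC-Leu-His + 0.5 mM 3-AT. The cells were strain YBZ-1 (LexA–MS2 coat fusion, HIS3 reporter) co-expressing Pumilio-1 PUF domain libraries and matching RNA elements from a centromeric plasmid.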
As to “GGCUAGAACUAGUGGAUCCCCCGGCGCCCGGCGGCUCGAGCCCGGGUAAGUGUAUAUAGUCUGCAUGCCGCCGGGCGCCAUGCCUGCAGGUCGACUCUAGAAAACAUG”, the binding signal was 2.61 log2 enrichment (interaction score).
The same measure, in the same setting: next, “GGCUAGAACUAGUGGAUCCCCCGGCGCCCGGCGGCUCGAGCCCGGGUAAGUGUACAUAGUCUGCAUGCCGCCGGGCGCCAUGCCUGCAGGUCGACUCUAGAAAACAUG”: 1.07 log2 enrichment (interaction score).
On the same count and under the same terms, next, “GGCUAGAACUAGUGGAUCCCCCGGCGCCCGGCGGCUCGAGCCCGGGUAAGUGUAAAUAGUCUGCAUGCCGCCGGGCGCCAUGCCUGCAGGUCGACUCUAGAAAACAUG”: 2.71 log2 enrichment (interaction score).

The next experiment concerns the target PUM1 PUF domain R5-AGR (Homo sapiens, UniProt Q14671 828-1176, C1007A;R1008G;Q1011R). Described as above. The following applies: tags: N-Gal4 AD-HA kept; label: inside an RPR1-promoter hybrid RNA with tandem MS2 sites; ssRNA. In outline: as §1
Turning to “GGCUAGAACUAGUGGAUCCCCCGGCGCCCGGCGGCUCGAGCCCGGGUAAGUGUUAAUAGUCUGCAUGCCGCCGGGCGCCAUGCCUGCAGGUCGACUCUAGAAAACAUG”, the binding signal is 0.84 log2 enrichment (interaction score).
Turning to “GGCUAGAACUAGUGGAUCCCCCGGCGCCCGGCGGCUCGAGCCCGGGUAAGUGUCAAUAGUCUGCAUGCCGCCGGGCGCCAUGCCUGCAGGUCGACUCUAGAAAACAUG”, the binding signal is 3.47 log2 enrichment (interaction score).
Take “GGCUAGAACUAGUGGAUCCCCCGGCGCCCGGCGGCUCGAGCCCGGGUAAGUGUAAAUAGUCUGCAUGCCGCCGGGCGCCAUGCCUGCAGGUCGACUCUAGAAAACAUG”: the binding signal is 0.53 log2 enrichment (interaction score).

For the next experiment, the target named is PUM1 PUF domain R3-FWG (Homo sapiens, UniProt Q14671 828-1176, C935F;R936W;Q939G). Described as above. As to conditions: tags: N-Gal4 AD-HA kept; label: inside an RPR1-promoter hybrid RNA with tandem MS2 sites; ssRNA. In outline:
as §1
“GGCUAGAACUAGUGGAUCCCCCGGCGCCCGGCGGCUCGAGCCCGGGUAAGUGUAAGUAGUCUGCAUGCCGCCGGGCGCCAUGCCUGCAGGUCGACUCUAGAAAACAUG”: the binding signal was 7.02 log2 enrichment (interaction score).
Take “GGCUAGAACUAGUGGAUCCCCCGGCGCCCGGCGGCUCGAGCCCGGGUAAGUGUAAUUAGUCUGCAUGCCGCCGGGCGCCAUGCCUGCAGGUCGACUCUAGAAAACAUG”: the binding signal was 4.85 log2 enrichment (interaction score).
Regarding “GGCUAGAACUAGUGGAUCCCCCGGCGCCCGGCGGCUCGAGCCCGGGUAAGUGUAAAUAGUCUGCAUGCCGCCGGGCGCCAUGCCUGCAGGUCGACUCUAGAAAACAUG”, the binding signal was 4.7 log2 enrichment (interaction score).
